Screening data as filed in PubChem BioAssay.
The full list was thinned out, with hits kept by preference.
DT40 TDP1 CPT = qHTS for Inhibitors of human tyrosyl-DNA phosphodiesterase 1 (TDP1): qHTS in cells in presence of CPT | Potency, µM (top dose mostly 46.2 µM), for the others: top-dose activity change, negative = growth inhibition, usual class: inhibitors | AID 686979, 2013 | 420,000 tested, 12% active | chicken DT40 Tdp1-/-;hTDP1 cells + 20 nM CPT, ATP luminescence, 48 h; note: potency is the fitted concentration of half-maximal effect; nearly all actives have a fitted effect of over 55% in size
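Chicken DT40 Tdp1-/- cells stably complemented with human TDP1 were seeded at 400 cells/well in medium containing 20 nM camptothecin, exposed to pin-transferred compounds, and grown at 37 °C for at least 48 hr. Viability was read as ATP luminescence.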
DT40 TDP1 no CPT = qHTS for Inhibitors of human tyrosyl-DNA phosphodiesterase 1 (TDP1): qHTS in cells in absence of CPT; DT40 Tdp1-/- hTDP1 cells, no CPT, ATP luminescence, 48 h; Potency, µM (series often up to 46.2 µM), for inactives: at the top dose activity change, negative = growth inhibition, actives largely listed as inhibitors; 420,000 tested, 15% active; note: potency is the fitted concentration of half-maximal effect; nearly all actives have a fitted effect of over 55% in size
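Growth of hTDP1-complemented DT40 Tdp1-knockout cells is measured by ATP luminescence after at least 48 hr compound exposure at 37 °C, with DMSO substituting for the 20 nM CPT used in the parallel screen.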
IL-1B inflam inh = qHTS for Inhibitors of Inflammasome Signaling: IL-1-beta AlphaLISA Primary Screen | THP-1 LPS/ATP IL-1B secretion, AlphaLISA, 16 h; stronger effect = lower value | activity change, % at 57.5 µM | 360,000 tested, 4.7% active | AID 743279, 2014; in the data active = activity change below about -50%; inconclusive = mostly about -30% to -49%
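THP-1 cells pretreated 1 hr with compounds (up to 57.5 uM final), then stimulated with LPS (250 ng/mL final) plus ATP (1.25 mM final); secreted IL-1B measured by AlphaLISA after 16 hr, decreased signal indicating inhibition.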
HT1080 IDH1KD tx = qHTS for induction of synthetic lethality in tumor cells producing 2HG: qHTS for the HT-1080-IDH1KD cell line; Potency, µM (top dose mostly 46.1 µM), inactives show at the top dose activity, negative = toxicity, hits mostly cytotoxic; AID 686971, 2013; 360,000 tested, 2% active; HT-1080 IDH1 knockdown viability, ATP luminescence, 48 h;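 note: potency is the fitted concentration of half-maximal effect; 0% = DMSO wells and -100% = cell-free medium wells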
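Cytotoxicity counter-line: IDH1KD HT-1080, 48 h, CellTiter-Glo. Curves classed by r2, magnitude and activity.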
HT1080-NT tox = qHTS for induction of synthetic lethality in tumor cells producing 2HG: qHTS for the HT-1080-NT fibrosarcoma cell line; Potency, µM (series often up to 46.1 µM), for inactives: at the highest dose activity, negative = less viability, actives largely listed as cytotoxic; HT-1080-NT fibrosarcoma viability, CellTiter-Glo ATP luminescence, 48 h; 360,000 tested, 1.6% active;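 note: NT is the 2HG producing partner of a matched IDH1 knockdown line; potency is the fitted concentration of half-maximal effect; 0% = DMSO-treated cells and -100% = media-only wells without cells; nearly all actives have a fitted effect of over 55% in size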
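Fibrosarcoma NT cells, 750 per well in 5% FBS RPMI, were exposed to compound for 48 hours. Viability: CellTiter-Glo luminescence.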
ALOX12 inh = Primary qHTS assay for inhibitors of human arachidonate 12S-lipoxygenase (ALOX12): Round 2; Polyunsaturated fatty acid lipoxygenase ALOX12 (Homo sapiens), P18054; purified 12hLO, xylenol orange hydroperoxide absorbance; Potency, µM (highest dose often 108 µM), without a hit: at the top dose activity change, negative = inhibition, hits mostly inhibitors; 580,000 tested, 1.1% active; AID 1671190, 2021; note: potency is the fitted concentration of half-maximal effect
Target sequence (P18054 whole entry, looked up): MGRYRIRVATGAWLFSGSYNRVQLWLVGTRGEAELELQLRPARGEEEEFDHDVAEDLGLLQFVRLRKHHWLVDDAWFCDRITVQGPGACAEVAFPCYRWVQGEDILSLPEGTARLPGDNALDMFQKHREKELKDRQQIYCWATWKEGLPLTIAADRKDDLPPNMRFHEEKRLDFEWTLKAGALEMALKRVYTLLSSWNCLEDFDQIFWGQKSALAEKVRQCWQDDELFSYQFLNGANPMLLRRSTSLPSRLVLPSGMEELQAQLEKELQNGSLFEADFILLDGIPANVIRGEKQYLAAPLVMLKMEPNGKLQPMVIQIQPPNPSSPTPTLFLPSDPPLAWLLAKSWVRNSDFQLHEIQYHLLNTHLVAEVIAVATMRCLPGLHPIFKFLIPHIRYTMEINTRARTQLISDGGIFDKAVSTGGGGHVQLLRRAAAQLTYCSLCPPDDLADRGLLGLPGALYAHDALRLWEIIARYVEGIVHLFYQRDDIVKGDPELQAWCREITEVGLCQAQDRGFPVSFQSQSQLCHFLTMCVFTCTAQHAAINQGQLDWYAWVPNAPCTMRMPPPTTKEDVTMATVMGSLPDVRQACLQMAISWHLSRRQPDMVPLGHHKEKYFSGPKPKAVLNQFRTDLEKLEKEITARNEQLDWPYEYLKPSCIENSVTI
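Purified human 12hLO at 150 nM in 25 mM Hepes, 0.01% Triton X-100, pH 7.0, preincubated 15 min at room temperature with compound. Reaction started with 40 uM arachidonic acid, 30 min at room temperature. Hydroperoxide measured by Fe-xylenol orange, 573/405 nm absorbance ratio.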
The depositor's hits bear a star. Unless noted, calls come from the whole dose curve; as a rule, active = well fitted curve in the direction sought with a large enough effect; inconclusive = small, poorly fitted or top-dose-only effect, or another doubt; inactive = no such curve, though single readings can be large; an effect the other way counts as inactive or inconclusive. Unless noted, % is set by controls: 0 for no effect and ±100 for the full control effect.

`N#Cc1cccc(CN2CCCC(c3[nH]ccc3C(N)=O)C2)c1` (centres undefined) gave ALOX12 inh -1%.
For CCCCN(C)CCNC(=O)c1cc2c(=O)[nH]c3ccccc3c2n1C the results were DT40 TDP1 CPT 5%, DT40 TDP1 no CPT -28%, IL-1B inflam inh -16, HT1080 IDH1KD tx -10%, HT1080-NT tox -15% and ALOX12 inh -1%.
C[C@H](CO)N1C[C@H](C)[C@H](CN(C)Cc2ccncc2)OCc2ccccc2-c2c(n(C)c3ccccc23)C1=O was read as DT40 TDP1 CPT 26µM*, DT40 TDP1 no CPT 16µM*, IL-1B inflam inh 18, HT1080 IDH1KD tx -2%, HT1080-NT tox -2% and ALOX12 inh 0%.
`Cc1cc(-c2nn(-c3ccccc3F)cc2CN2CCC(N(C)C)C2)c(C)s1` (centres undefined) gave ALOX12 inh 85%.
COc1ccc(C(=O)C(C)OC(=O)c2ccc3ccccc3n2)cc1 (centres undefined) was read as ALOX12 inh -2%.
`CCCCOc1ccc(NC(=O)COc2ccc(CC)cc2)c2cccnc12` gave ALOX12 inh -2%.
`O=C(c1ccccc1)N1CCCc2ccccc21` gave DT40 TDP1 CPT -18%, DT40 TDP1 no CPT inconclusive, IL-1B inflam inh 15, HT1080 IDH1KD tx 2%, HT1080-NT tox 1% and ALOX12 inh 0%.
For COC(=O)c1sccc1NC(=O)CN(C)NS(=O)(=O)c1ccc(F)cc1 the results were DT40 TDP1 CPT 18µM*, DT40 TDP1 no CPT inconclusive, IL-1B inflam inh -11, HT1080 IDH1KD tx -27%, HT1080-NT tox inconclusive and ALOX12 inh 32%.
CCOc1cc(C(=O)O)cc(Cl)c1OC was read as DT40 TDP1 CPT 12%, DT40 TDP1 no CPT 4%, IL-1B inflam inh -9, HT1080 IDH1KD tx -2%, HT1080-NT tox 12% and ALOX12 inh 0%.
Screening NC(=O)c1cccc(Nc2nc(C(N)COCc3ccccc3)cs2)n1 (centres undefined) returned DT40 TDP1 CPT 18µM*, DT40 TDP1 no CPT inconclusive, IL-1B inflam inh -26, HT1080 IDH1KD tx -29%, HT1080-NT tox -18% and ALOX12 inh 9%.
Screening CC(NC(=S)Nc1ccc(Cl)cc1Cl)C(c1cccs1)N1CCCC1 (centres undefined) returned DT40 TDP1 CPT inconclusive, DT40 TDP1 no CPT inconclusive, IL-1B inflam inh -81*, HT1080 IDH1KD tx -2%, HT1080-NT tox -11% and ALOX12 inh inconclusive.
Screening COc1ccc(-c2cc(N3CCN(C(=O)c4cccc(Br)c4)CC3)n[nH]2)cc1 returned ALOX12 inh 48%.
Screening O=C(Nc1ccccc1Cl)c1cc(C2CCCN(C(=O)c3cccc(O)c3)C2)on1 (centres undefined) returned DT40 TDP1 CPT inconclusive, DT40 TDP1 no CPT -27%, IL-1B inflam inh 14, HT1080 IDH1KD tx 24%, HT1080-NT tox 2% and ALOX12 inh -16%.
`Clc1cccc(CNc2nnnn2-c2ccccc2)c1` gave DT40 TDP1 CPT inconclusive, DT40 TDP1 no CPT 16µM*, IL-1B inflam inh 41, HT1080 IDH1KD tx -14%, HT1080-NT tox -5% and ALOX12 inh 0%.
For O=C(O)c1ccc(N/N=C/c2ccc(-c3ccc(Cl)cc3Cl)o2)cc1 the results were DT40 TDP1 CPT 16µM*, DT40 TDP1 no CPT inconclusive, IL-1B inflam inh 4, HT1080 IDH1KD tx inconclusive, HT1080-NT tox inconclusive and ALOX12 inh inconclusive.
CCN1CCS/C1=C\C=C\C1=[N+](CC)CCS1 was read as DT40 TDP1 CPT 0.73µM*, DT40 TDP1 no CPT 0.21µM*, IL-1B inflam inh -16, HT1080 IDH1KD tx 5.2µM*, HT1080-NT tox 4.6µM* and ALOX12 inh -5%.
For COC(=O)c1ccc2nc(C[C@@H]3C[C@@H](C(C)C)[C@H](CNC4CCCCC4)C=C3C)[nH]c2c1 the results were ALOX12 inh -15%.
